Consider 17 compounds from PubChem BioAssay.

For assay [1], the target named is Nuclear receptor coactivator 3 (Homo sapiens) (UniProt Q9Y6Q9). The assay is described as follows: SRC3 coactivator transcriptional activity inhibitors, confirmation, cell-based, luminescence, quadruplicate (AID 588792;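 active = mean inhibition over 43.08%, the solvent-only control mean plus 3 SD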;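 note: 0% = DMSO treated cells and 100% = gossypol at 36 µM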). The note with it: HEK293 GAL4-SRC3 luciferase reporter, at 3.6 µM, stronger effect = higher value.
The test system of assay [2] is transactivating tegument protein VP16 (Human herpesvirus 1), Gal4-VP16 luciferase reporter. The assay is described as follows: VP16 transactivation inhibitors, counter-screen for SRC3 inhibitor project, cell-based, luminescence, high throughput (AID 588794; in the data active = inhibition above about 30%). The note with it: mammalian cells, VP16-driven luciferase reporter luminescence; at 3.6 µM; stronger effect = higher value.

In assay [3] the target is Nuclear receptor coactivator 1 (Homo sapiens) (UniProt Q15788). As to the kind of experiment: SRC1 coactivator transcriptional activity inhibitors, confirmation, cell-based, luminescence, quadruplicate (AID 588820;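 active = mean inhibition above 46.68%, the untreated control wells mean plus 3 SD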;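 note: 0% = DMSO wells and 100% = gossypol 36 µM treated wells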). The note with it: HEK293 GAL4-SRC1 luciferase reporter, at 3.6 µM, stronger effect = higher value.
The nature of assay [4]: VP16 transactivation inhibitors, counter-screen for SRC1 inhibitor project, cell-based, luminescence, high throughput (AID 588824). The note with it: cell-based VP16 transactivation luciferase luminescence; at 3.6 µM; stronger effect = higher value.
A short description of assay [5]: StAR promoter reporter inhibitors, counter-screen for LRH-1 inverse agonist project, cell-based, luminescence, high throughput (AID 651611; in the data active = inhibition above about 28%). The note with it: StAR promoter luciferase reporter counterscreen, at 3.6 µM, stronger effect = higher value.
The target of assay [6] is Nuclear receptor subfamily 5 group A member 2 (Homo sapiens) (UniProt O00482). As to the kind of experiment: LRH-1 (NR5A2) inverse agonists, retest, confirmation, cell-based, luminescence (AID 651613; in the data active = inhibition above about 42%;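 note: HEK293T cells co-transfected with LRH-1 and StAR promoter luciferase reporter; 0% = vehicle wells and 100% = parental cells lacking receptor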). The following applies: cell-based LRH-1 luciferase reporter, inverse agonism; at 3.6 µM; stronger effect = higher value.
The target in assay [7] is Steroidogenic factor 1 (Homo sapiens) (UniProt Q13285). As to the kind of experiment: SF1 (NR5A1) inverse agonists, counter-screen for LRH-1 inverse agonist project, cell-based, luminescence, high throughput (AID 651614; in the data active = inhibition above about 44%;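 note: cells cotransfected with StAR promoter reporter and SF1 expression vector; 0% = vehicle on cells with receptor and 100% = vehicle on cells lacking receptor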). The following applies: cell-based SF1 luciferase reporter, at 3.6 µM, stronger effect = higher value.
A short description of assay [8]: VP16 transactivation reporter inhibitors, counter-screen for LRH-1 inverse agonist project, cell-based, luminescence, high throughput (AID 651615; in the data active = inhibition above about 33%). The note with it: Gal4-VP16 luciferase reporter cells, at 3.6 µM, stronger effect = higher value.
In assay [9] the target is Photoreceptor-specific nuclear receptor (Homo sapiens) (UniProt Q9Y5X4). The assay is described as follows: NR2E3 agonist confirmation in cells, cell-based, luminescence, CHO-S two-hybrid (AID 624378;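 active = average inhibition above a cutoff equal to the mean inhibition of all tested compounds plus one SD, cut at about 70% in these data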;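 note: 0% = DMSO in NR2E3 cells and 100% = DMSO in cells lacking NR2E3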). The following applies: CHO-S mammalian two-hybrid NR2E3-NCOR, luciferase luminescence; at 3.98 µM; stronger effect = higher value.
The nature of assay [10]: GAL4-VP16 reporter modulators, confirmation, counter-screen for NR2E3 agonist project, cell-based, luminescence, CHO-S, high throughput (AID 624379;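 active = mean inhibition above a cutoff equal to the average over all tested compounds plus one standard deviation, cut at about 70% in these data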;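 note: 0% = DMSO with VP16-transfected cells and 100% = DMSO with cells lacking VP16; higher means less reporter light so more repression of VP16 activity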). The note with it: CHO-S GAL4-VP16 luciferase reporter, at 3.98 µM, stronger effect = higher value.
Assay [11] has as its system transactivating tegument protein VP16 (Human herpesvirus 1). As to the kind of experiment: VP16 transactivation reporter inhibitors, counter-screen for SRC2 inhibitor project, cell-based, luminescence, single concentration (AID 652007; in the data active = inhibition above about 36%). The note with it: cell-based VP16 transactivation luciferase reporter, at 8.9 µM, stronger effect = higher value.
Assay [12] addresses Nuclear receptor coactivator 2 (Homo sapiens) (UniProt Q15596). The assay is described as follows: SRC2 coactivator transcriptional activity inhibitors, confirmation, cell-based, luminescence, HEK293, triplicate (AID 652008;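 active = mean inhibition above 46.5%, the solvent-only control mean plus 3 SD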;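 note: 0% = DMSO-treated cells and 100% = Gossypol at 36 µM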). The following applies: HEK293 GAL4-SRC2 luciferase reporter, at 8.9 µM, stronger effect = higher value.
Assay [13] in a line: Gal4-VP16 luciferase reporter inhibitors, counter-screen for COUP-TFII antagonist project, cell-based, luminescence, HEK293 (AID 687007; in the data active = inhibition above about 13%). The note with it: at 8.5 µM, stronger effect = higher value.
Assay [14] addresses COUP transcription factor 2 (Homo sapiens) (UniProt P24468). As to the kind of experiment: NR2F2 transcriptional activity inhibitors, confirmation, cell-based, luciferase reporter, HEK293, triplicate (AID 687008;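 active = mean inhibition over three repeats above a set limit taken from the earlier primary screen, cut at about 38% in these data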;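 note: 100% = cells given the luciferase reporter alone without the COUP-TF2 vector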). The following applies: HEK293 NGFI-A luciferase reporter, luminescence; at 8.5 µM; stronger effect = higher value.
Assay [15] concerns the target Galanin receptor type 2 (Homo sapiens) (UniProt O43603). The assay is described as follows: GALR2 antagonists, retest of hits, confirmation, cell-based (AID 866; in the data active = inhibition above about 27%;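 note: cells stimulated with galanin at about its EC80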). The note with it: GALR2-expressing cells, antagonist mode, at 4 µM, stronger effect = higher value.
Assay [16] can be described thus: inhibitors of NFAT-driven beta-lactamase reporter, confirmation, counter-screen for GALR2 antagonist project, CHO NFAT-bla cells, FRET readout (AID 867;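 active = inhibition above the mean inhibition across tested compounds plus 3 SD, cut at about 27% in these data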;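 note: 0% = 500 nM thapsigargin stimulated wells and 100% = unstimulated BSA only wells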). The note with it: thapsigargin-stimulated, at 4.2 µM, stronger effect = higher value.
The target of assay [17] is Receptor-interacting serine/threonine-protein kinase 2 (Homo sapiens) (UniProt O43353). The assay is described as follows: NOD2-RIPK2 binding disruptors, retest, confirmation, fluorescence, CHO cells, BLA complementation, triplicate (AID 624370;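 active = mean inhibition across replicates above a set limit taken from the earlier primary screen, cut at about 21% in these data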;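 note: 0% = DMSO-only wells and the high end = clavulanate BLA-blocked wells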). The note with it: CCF4 FRET, at 4.98 µM, stronger effect = higher value.
The nature of assay [18]: beta-lactamase reporter inhibitors in CHO cells, confirmation, artefact control for NOD2-RIPK2 interaction inhibitor project, cell-based, CHO-K1 CMV-bla, CCF4 FRET, fluorescence (AID 624371;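 active = mean inhibition above the low-control mean inhibition plus three low-control SD, cut at about 11% in these data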;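 note: 0% = DMSO only wells and 100% = clavulanate high control wells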). The following applies: CCF4 FRET ratio, counterscreen, at 4.98 µM, stronger effect = higher value.

The structures appear in SMILES notation. A number with no mark means an inactive call. The list shows a part of the results. Active and inactive are the calls of the source. Cut-off read from the data, not from the text of the source, unless noted: active = inhibition above about 25%; inactive = the rest.

Nuclear receptor coactivator 1 (Homo sapiens), sequence (Q15788 whole entry, looked up, the tested form may be a part): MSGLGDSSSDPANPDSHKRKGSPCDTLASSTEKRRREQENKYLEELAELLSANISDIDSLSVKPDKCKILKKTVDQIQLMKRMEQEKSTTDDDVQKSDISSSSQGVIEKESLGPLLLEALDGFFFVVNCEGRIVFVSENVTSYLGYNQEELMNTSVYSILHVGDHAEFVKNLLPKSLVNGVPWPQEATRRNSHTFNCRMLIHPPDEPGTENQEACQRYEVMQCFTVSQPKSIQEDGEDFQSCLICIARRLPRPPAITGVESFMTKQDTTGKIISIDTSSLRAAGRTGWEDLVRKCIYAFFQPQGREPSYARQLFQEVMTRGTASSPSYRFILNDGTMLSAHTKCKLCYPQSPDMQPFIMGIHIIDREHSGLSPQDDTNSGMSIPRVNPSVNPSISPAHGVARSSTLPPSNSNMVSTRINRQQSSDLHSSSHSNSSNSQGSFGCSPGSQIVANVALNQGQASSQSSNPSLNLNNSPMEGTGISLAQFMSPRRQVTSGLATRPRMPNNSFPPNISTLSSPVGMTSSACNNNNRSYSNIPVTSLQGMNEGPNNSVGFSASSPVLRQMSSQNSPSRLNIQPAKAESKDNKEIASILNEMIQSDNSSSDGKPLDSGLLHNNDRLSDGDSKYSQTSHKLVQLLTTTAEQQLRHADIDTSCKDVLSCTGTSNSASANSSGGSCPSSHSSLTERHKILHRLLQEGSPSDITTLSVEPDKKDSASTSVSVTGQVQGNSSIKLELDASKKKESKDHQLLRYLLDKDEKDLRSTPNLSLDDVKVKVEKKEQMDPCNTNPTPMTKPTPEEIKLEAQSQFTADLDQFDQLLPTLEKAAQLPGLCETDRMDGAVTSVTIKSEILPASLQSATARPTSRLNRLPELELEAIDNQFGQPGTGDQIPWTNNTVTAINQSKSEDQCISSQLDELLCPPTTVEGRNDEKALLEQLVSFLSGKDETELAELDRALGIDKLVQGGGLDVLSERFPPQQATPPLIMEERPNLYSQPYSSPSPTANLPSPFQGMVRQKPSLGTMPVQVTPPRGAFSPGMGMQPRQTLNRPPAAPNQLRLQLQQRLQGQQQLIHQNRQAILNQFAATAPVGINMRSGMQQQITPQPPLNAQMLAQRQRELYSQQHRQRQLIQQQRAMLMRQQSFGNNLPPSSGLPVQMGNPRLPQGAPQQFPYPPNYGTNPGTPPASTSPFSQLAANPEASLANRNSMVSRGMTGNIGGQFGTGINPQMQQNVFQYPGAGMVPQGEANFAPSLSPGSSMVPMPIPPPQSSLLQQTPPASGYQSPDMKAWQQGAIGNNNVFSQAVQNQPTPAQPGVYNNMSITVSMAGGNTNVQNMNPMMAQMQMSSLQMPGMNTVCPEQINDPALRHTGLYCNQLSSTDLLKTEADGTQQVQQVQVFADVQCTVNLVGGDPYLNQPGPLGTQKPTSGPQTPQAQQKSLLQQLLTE
Nuclear receptor coactivator 3 (Homo sapiens), sequence (Q9Y6Q9 whole entry, looked up, the tested form may be a part): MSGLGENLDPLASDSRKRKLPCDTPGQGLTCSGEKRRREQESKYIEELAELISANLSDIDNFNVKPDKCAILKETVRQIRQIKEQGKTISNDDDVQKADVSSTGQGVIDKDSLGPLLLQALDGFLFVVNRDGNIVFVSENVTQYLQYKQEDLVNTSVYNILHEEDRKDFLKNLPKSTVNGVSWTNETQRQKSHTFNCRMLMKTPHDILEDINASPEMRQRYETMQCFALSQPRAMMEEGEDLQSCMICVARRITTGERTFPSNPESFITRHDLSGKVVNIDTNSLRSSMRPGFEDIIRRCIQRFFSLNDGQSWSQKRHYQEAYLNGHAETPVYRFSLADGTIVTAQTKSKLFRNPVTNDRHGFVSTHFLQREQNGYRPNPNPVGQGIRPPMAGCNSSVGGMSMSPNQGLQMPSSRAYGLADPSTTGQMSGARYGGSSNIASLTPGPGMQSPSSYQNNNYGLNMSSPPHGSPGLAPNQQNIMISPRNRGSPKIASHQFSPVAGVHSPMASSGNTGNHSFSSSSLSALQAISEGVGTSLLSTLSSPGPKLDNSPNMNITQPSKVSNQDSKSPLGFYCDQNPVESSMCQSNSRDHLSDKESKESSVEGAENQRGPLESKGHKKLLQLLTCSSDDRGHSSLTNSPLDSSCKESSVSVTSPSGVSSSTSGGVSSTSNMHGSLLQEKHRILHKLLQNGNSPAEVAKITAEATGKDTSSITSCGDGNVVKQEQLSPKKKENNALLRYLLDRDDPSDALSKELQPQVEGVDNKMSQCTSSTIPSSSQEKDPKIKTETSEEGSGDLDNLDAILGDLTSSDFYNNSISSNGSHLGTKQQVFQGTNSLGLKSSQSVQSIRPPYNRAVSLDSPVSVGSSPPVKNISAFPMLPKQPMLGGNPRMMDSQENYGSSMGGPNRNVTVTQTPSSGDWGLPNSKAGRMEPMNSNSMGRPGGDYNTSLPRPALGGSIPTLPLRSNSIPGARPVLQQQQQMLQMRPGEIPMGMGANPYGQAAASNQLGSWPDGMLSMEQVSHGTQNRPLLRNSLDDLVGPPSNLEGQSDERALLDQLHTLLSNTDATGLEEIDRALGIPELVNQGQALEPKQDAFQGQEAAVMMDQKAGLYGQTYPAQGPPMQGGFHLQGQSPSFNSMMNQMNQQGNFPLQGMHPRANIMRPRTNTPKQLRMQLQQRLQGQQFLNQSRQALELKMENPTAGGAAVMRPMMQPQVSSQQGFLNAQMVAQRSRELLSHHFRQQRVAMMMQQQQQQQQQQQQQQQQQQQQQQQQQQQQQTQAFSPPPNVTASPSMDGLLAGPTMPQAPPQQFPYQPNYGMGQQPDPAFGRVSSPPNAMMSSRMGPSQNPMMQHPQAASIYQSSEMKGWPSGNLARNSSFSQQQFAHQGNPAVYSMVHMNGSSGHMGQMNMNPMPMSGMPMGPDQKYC
Photoreceptor-specific nuclear receptor (Homo sapiens), sequence (Q9Y5X4 whole entry, looked up, the tested form may be a part): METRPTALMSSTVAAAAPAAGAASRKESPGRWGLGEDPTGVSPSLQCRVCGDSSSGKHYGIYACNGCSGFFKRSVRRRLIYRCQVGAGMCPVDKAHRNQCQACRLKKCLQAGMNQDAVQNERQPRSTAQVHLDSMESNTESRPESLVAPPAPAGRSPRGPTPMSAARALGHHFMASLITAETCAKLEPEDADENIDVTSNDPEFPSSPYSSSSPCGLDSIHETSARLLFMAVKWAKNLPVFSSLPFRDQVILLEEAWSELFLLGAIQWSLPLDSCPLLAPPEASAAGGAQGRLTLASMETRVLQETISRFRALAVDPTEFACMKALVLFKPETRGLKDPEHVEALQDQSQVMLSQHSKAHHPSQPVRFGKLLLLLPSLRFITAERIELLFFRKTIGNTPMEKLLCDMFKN
Nuclear receptor subfamily 5 group A member 2 (Homo sapiens), sequence (O00482 whole entry, looked up): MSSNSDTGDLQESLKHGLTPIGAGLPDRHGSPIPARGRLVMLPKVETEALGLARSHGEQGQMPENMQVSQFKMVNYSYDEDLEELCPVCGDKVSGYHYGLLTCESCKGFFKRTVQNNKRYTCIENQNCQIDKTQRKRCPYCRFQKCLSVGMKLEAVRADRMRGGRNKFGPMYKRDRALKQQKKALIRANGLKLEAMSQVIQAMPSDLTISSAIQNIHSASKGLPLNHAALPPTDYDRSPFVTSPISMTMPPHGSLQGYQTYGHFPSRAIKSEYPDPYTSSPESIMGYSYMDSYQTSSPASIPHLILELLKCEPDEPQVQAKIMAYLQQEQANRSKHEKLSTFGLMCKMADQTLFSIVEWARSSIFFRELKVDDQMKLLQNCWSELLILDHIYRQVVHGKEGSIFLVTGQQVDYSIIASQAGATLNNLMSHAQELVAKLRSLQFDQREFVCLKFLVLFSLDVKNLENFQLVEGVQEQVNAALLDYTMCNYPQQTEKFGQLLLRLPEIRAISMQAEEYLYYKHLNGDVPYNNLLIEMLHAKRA
Steroidogenic factor 1 (Homo sapiens), sequence (Q13285 whole entry, looked up, the tested form may be a part): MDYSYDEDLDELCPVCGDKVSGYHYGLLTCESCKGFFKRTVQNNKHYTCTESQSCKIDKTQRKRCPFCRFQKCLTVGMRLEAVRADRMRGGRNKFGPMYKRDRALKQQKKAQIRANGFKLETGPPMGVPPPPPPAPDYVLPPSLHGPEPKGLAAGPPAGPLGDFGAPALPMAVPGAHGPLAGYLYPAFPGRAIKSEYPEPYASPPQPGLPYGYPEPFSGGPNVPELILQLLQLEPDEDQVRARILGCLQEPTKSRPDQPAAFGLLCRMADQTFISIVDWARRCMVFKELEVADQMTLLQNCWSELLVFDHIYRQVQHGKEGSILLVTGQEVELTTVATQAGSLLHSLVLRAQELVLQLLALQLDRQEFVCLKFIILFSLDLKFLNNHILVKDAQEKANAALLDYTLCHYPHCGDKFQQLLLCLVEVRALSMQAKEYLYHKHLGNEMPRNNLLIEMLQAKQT
COUP transcription factor 2 (Homo sapiens), sequence (P24468 whole entry, looked up): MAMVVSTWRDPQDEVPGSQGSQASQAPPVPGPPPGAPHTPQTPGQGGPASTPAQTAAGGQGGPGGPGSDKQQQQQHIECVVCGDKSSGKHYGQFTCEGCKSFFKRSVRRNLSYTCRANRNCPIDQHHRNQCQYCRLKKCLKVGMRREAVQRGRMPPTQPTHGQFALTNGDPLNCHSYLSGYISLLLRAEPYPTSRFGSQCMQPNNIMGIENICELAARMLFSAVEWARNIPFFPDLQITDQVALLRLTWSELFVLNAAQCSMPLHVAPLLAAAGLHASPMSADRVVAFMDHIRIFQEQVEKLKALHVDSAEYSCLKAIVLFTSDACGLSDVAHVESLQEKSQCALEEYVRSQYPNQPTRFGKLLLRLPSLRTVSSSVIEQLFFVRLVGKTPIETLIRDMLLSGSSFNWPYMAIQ
Galanin receptor type 2 (Homo sapiens), sequence (O43603 whole entry, looked up): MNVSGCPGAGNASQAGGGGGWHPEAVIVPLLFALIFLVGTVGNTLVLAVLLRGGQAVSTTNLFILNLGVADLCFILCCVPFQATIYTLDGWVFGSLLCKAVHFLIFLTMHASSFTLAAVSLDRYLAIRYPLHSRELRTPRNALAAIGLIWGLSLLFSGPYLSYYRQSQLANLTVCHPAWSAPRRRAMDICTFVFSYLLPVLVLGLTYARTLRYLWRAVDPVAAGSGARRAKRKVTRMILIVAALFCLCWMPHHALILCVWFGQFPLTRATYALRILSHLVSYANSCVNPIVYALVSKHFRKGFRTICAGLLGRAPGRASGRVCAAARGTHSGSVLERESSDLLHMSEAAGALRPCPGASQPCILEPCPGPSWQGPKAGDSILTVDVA

As for `NS(=O)(=O)c1ccc(NC(=O)/C=C/c2ccc3c(c2)OCO3)cc1`, the inhibition in assay [1] was 10.8%; in assay [2], 53.6% (active); in assay [3], 17.1%; in assay [4], 52% (active); in [5], 47% (active); in assay [6] it was 61.7% (active). For the same compound, the inhibition is 62.2% (active) in [7] and 66.2% (active) in assay [8].

Consider `CC(=NNC(=S)Nc1ccccc1Cl)c1ccccn1`, for which the inhibition in [1] is 41.9%; in assay [2] it was 71.8% (active); in assay [3], 18.6%; in [4], 73% (active); in assay [5], 84.3% (active); in assay [6], 106% (active). Moreover, the inhibition in assay [7] is 91.1% (active); in [8] it was 83.9% (active).

`Cc1ccc(C)c(S(=O)(=O)N2CCN(c3ncnc4sccc34)CC2)c1`: the inhibition is 63.1% (active) in [1]; 59.6% (active) in assay [2]; 57.9% (active) in assay [3]; 56.5% (active) in [4]; 93.9% (active) in assay [9]; 82.7% (active) in assay [10]. Besides, the inhibition in assay [11] was 32.8%; in assay [12], 53.3% (active); in assay [13], 20.1% (active); in assay [14], 49.9% (active).

Turning to `COc1ccc(CCNC(=O)c2nnn(-c3ccc4c(c3)OCCO4)c2N)cc1OC`, the inhibition in assay [1] is 31.7%; in assay [2], 2.53%; in assay [3], 13.1%; in [4], -6.95%; in assay [5], 44.7% (active); in [6], -26.3%. For the same compound, the inhibition in assay [7] was 29%; in assay [8], -16.9%.

Consider `O=C(CSc1nc2sc3c(c2c(=O)n1-c1ccccc1)CCCC3)NCc1ccco1`, for which the inhibition in assay [1] was 7.86%; in assay [2] it was -11.9%; in assay [3], 4.53%; in assay [4], -16.3%; in assay [5] it was 8.53%; in assay [6], 15.3%. The results for the inhibition in assay [7] and in assay [8] were 10.7% and 3.41%, respectively.

With `CN(C)CC1CCC/C(=C\c2ccc(OC(=O)c3ccc(Cl)cc3)cc2)C1=O` (centres undefined), the inhibition was 50.4% (active) in assay [1]; 60.2% (active) in assay [2]; 29.9% in assay [3]; 58.1% (active) in assay [4]; 70.8% (active) in assay [5]; 89.9% (active) in [6]. Also, the inhibition in assay [7] was 76.4% (active); in assay [8], 69.3% (active).

Take `O=C(O)CSCC(=O)Nc1ccc(C2CCCCC2)cc1`: the inhibition in assay [1] is 72% (active); in [2], 62.4% (active); in assay [3], 64.2% (active); in assay [4], 63.7% (active); in [5], 71.4% (active); in assay [6] it was 78.8% (active). Moreover, the inhibition is 64.5% (active) in assay [7] and 63.6% (active) in assay [8].

`CCC(C)(C)c1ccc(OCCCC[n+]2cccc(C)c2C)c(C(C)(C)CC)c1`: the inhibition in assay [1] is 56.1% (active); in [2], 72.2% (active); in [3], 43.5%; in assay [4], 71% (active); in assay [5], 58% (active); in assay [6], 88.1% (active). Besides, the inhibition in [7] was 85.2% (active); in assay [8], 80.9% (active).

On to `N=C1C=CC(=C(c2ccc(N)cc2)c2ccc(N)cc2)C=C1`, for which the inhibition in [1] was 56.2% (active); in assay [2], 60% (active); in [3] it was 45.2%; in assay [4], 45.9% (active); in [5], 54.9% (active); in assay [6] it was 110% (active). Besides, the figures for the inhibition in assay [7] and in assay [8] were 85.2% (active) and 88.5% (active), respectively.

Take `CNC(=O)c1ccc(NC(=O)C2CCN(c3ncnc4sc(C)c(C)c34)CC2)cc1`: the inhibition in [1] was 51.6% (active); in assay [2] it was 35.5% (active); in assay [3], 48.7% (active); in [4], 30% (active).

With `COc1ccc(-[n+]2c(C)cc(/C=C3\Sc4ccccc4N3C)cc2C)cc1`, the inhibition in assay [1] was 74.4% (active); in [2], 83.5% (active); in [3] it was 47.5% (active); in assay [4], 78.8% (active); in assay [5] it was 74.5% (active); in [6], 106% (active). In addition, the inhibition in assay [7] was 90% (active); in [8], 87.4% (active).

`CC(C)c1ccc(-c2csc(NC(=O)c3cccs3)c2C(=O)O)cc1`: the inhibition in assay [1] was 8.33%; in assay [2], 18.6%; in assay [3], -2.31%; in [4] it was 33.9% (active).

Regarding `CCCCCCCCCn1c2c(c(=N)c3c1CCC3)CCCC2`, the inhibition is 87.2% (active) in assay [1]; 90.4% (active) in assay [2]; 65.6% (active) in assay [3]; 85.3% (active) in assay [4]; 83.7% (active) in assay [5]; 111% (active) in [6]. The inhibition is 95.6% (active) in assay [7] and 94.6% (active) in [8].

With `CC(=O)NC(c1ccc2ccccc2c1)c1ccc2cccnc2c1O` (centres undefined), the inhibition in [1] was 81.5% (active); in assay [2], 79.2% (active); in assay [3], 70.4% (active); in assay [4], 74.3% (active); in assay [5] it was 86.3% (active); in assay [6], 104% (active). For the same compound, the figures for the inhibition in assay [7] and in [8] were 87.6% (active) and 79.9% (active), respectively.

For the compound `COc1cc2oc(=O)cc(-c3ccc(-c4ccc(CO)cc4)cc3)c2c(OC)c1OC`, the inhibition in [1] was 45.9% (active); in [2], 28.3%; in assay [3], 32.9%; in assay [4], 32.5% (active).

`CC(=O)N1CCCc2cc(S(=O)(=O)N3CCCC(C(=O)N4CCN(c5cccc(Cl)c5)CC4)C3)ccc21` (centres undefined): the inhibition in assay [1] was 26.4%; in [2], 31.5% (active); in [3], 7.87%; in assay [4], 35.6% (active); in assay [9], 93% (active); in [10] it was 70.2%. Moreover, the inhibition was 14.8% in [11], 26.6% in assay [12], 4.48% in assay [13] and 60.1% (active) in assay [14].

`CC[C@H]1CN2CCc3cc(OC)c(OC)cc3[C@@H]2C[C@@H]1C[C@H]1NCCc2cc(OC)c(OC)cc21`: the inhibition is 102% (active) in assay [15]; 92.8% (active) in assay [16]; 98.3% (active) in assay [1]; 97.2% (active) in assay [2]; 92.6% (active) in [3]; 96.4% (active) in assay [4]. In addition, the inhibition was 30.7% (active) in [17]; -0.09% in assay [18]; 97.8% (active) in [9]; 99.2% (active) in assay [10]; 94.6% (active) in assay [5]; 109% (active) in assay [6]. The results for the inhibition in assay [7] and in assay [8] were 97.7% (active) and 96.4% (active), respectively.
